About 79,000 compounds went through this panel and 15% of them were active in at least one assay; those are over-represented in the sample as a whole. Rule as the data show it: active = growth inhibition above about 70%; inactive = the rest.
Tests used:
[1] = NCI Yeast Anticancer Drug Screen. Data for the rad50 strain (AID 155);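 also: 0% = growth of vehicle-only cultures of the same strain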; details: S. cerevisiae rad50 strain growth inhibition; at 50.0 µM; stronger effect = higher value
In short: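 Compounds were tested on a yeast strain with an engineered DNA damage repair alteration; the reported value is growth inhibition normalised to vehicle treatment.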

[2] = NCI Yeast Anticancer Drug Screen. Data for the mec2-1 strain (AID 157); details: S. cerevisiae mec2-1 strain, at 50.0 µM, stronger effect = higher value
In short: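 Vehicle-treated cultures served as reference for growth inhibition of compound-exposed mec2-1 yeast.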

[3] = NCI Yeast Anticancer Drug Screen. Data for the sgs1 mgt1 strain (AID 161);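 also: 0% = growth of cultures given vehicle only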; details: S. cerevisiae sgs1 mgt1 strain, at 50.0 µM, stronger effect = higher value
In short: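 Test agents were incubated with a DNA-repair-mutant yeast strain. Growth was then read and compared against vehicle-treated controls.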

[4] = NCI Yeast Anticancer Drug Screen. Data for the cln2 rad14 strain (AID 165);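 also: 0% = growth equal to vehicle treated cultures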; details: S. cerevisiae cln2 rad14 strain, at 50.0 µM, stronger effect = higher value
In short: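 Each compound was tested on cln2 rad14 yeast. Inhibition of growth was calculated against vehicle-exposed controls.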

[5] = NCI Yeast Anticancer Drug Screen. Data for the bub3 strain (AID 167); details: S. cerevisiae bub3 mutant strain, at 50.0 µM, stronger effect = higher value
In short: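 Growth of a checkpoint-deficient yeast mutant is measured after compound exposure. Values represent inhibition relative to vehicle.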

[6] = NCI Yeast Anticancer Drug Screen. Data for the mlh1 rad18 strain (AID 175); details: S. cerevisiae mlh1 rad18 strain growth inhibition; at 50.0 µM; stronger effect = higher value
In short: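 Vehicle-treated cultures served as the reference for growth inhibition in a yeast strain carrying DNA damage repair alterations exposed to each compound.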

Measured: growth inhibition

O=c1[nH]c(=O)n(C2OC(COP(=O)(O)OP(=O)(O)O)C(O)C2O)cc1F (stereo unspecified)
inactive: [1] 1.4% | [2] -2.7% | [3] -11.4% | [4] -31.3% | [5] 0.75% | [6] -7%

CC(C)c1cccc(C(C)C)c1N1C(=O)C(=O)C(c2nc3ccccc3s2)C(=O)C1=O
inactive: [1] -11.7% | [2] -17.1% | [3] -7.65% | [4] -10% | [5] 1.55% | [6] -12.2%

C/C(=N\NC(=O)c1ccncc1)c1cccc(F)c1
inactive: [1] -57% | [2] -20.9% | [3] -51.2% | [4] -48.7% | [5] -67.8% | [6] -38%

CC(CNC(N)=O)NC(N)=O (stereo unspecified)
inactive: [1] -23.8% | [2] -15.8% | [3] -32.4% | [4] 11.4% | [5] -19.6% | [6] -24.4%

CCN(CC)c1ccc2cc(-c3nc4ccccc4s3)c(=O)oc2c1
inactive: [1] 12.4% | [2] -18.1% | [3] -9.5% | [4] -3.05% | [5] -11.5% | [6] 4.8%

O=C(Nc1ccc(O)cc1)c1ccccc1O
inactive: [1] 31.6% | [2] -20.4% | [3] 14.3% | [4] -5.95% | [5] 15.4% | [6] 1.25%

Cn1c2c(c3ccccc31)CCCC2
inactive: [1] 1.55% | [2] -14.8% | [3] 1.4% | [4] -16.8% | [5] 4.5% | [6] 5.35%

O=C1NC(=O)N2CC(CI)OC2C1c1ccccc1 (stereo unspecified)
inactive: [1] 0.25% | [2] 12.8% | [3] 10.2% | [4] 6.55% | [5] -6.6% | [6] 11.4%

NCCSCCN
inactive: [1] -7.65% | [2] -2.45% | [3] -4.65% | [4] -0.3% | [5] 13.2% | [6] 8.15%

C/C(=N\O)C1(C)CC=CCC1C(=O)O (stereo unspecified)
inactive: [1] -4.8% | [2] 4.5% | [3] 2.8% | [4] 19.2% | [5] -11.3% | [6] 1.4%

COC(=O)c1ccc(CSc2ccc(N)cc2)cc1
inactive: [1] 53.1% | [2] 36.2% | [3] 60.6% | [4] 40.1% | [5] 46.1% | [6] 68.5%

CCC/C=N\NS(=O)(=O)c1ccc(NC(C)=O)cc1
inactive: [1] 4.65% | [2] -28.4% | [3] 11.6% | [4] 12.6% | [5] -43.7% | [6] 27.2%

Cc1c[n+]([O-])n(-c2ccccc2)n1
inactive: [1] 4.65% | [2] -4.9% | [3] 0.7% | [4] -38.7% | [5] 11.6% | [6] -4.8%

N[n+]1ccccc1
inactive: [1] -9.45% | [2] -6.85% | [3] -9.1% | [4] -37.4% | [5] -4.65% | [6] -2.6%

Oc1cccc2ccc[n+](CCc3ccccc3)c12
inactive: [1] 1.4% | [2] 9.15% | [3] 8.7% | [4] -13.5% | [5] -5.9% | [6] 31.6%

Cc1ccc2c(c1)C(c1ccccc1)(c1ccccc1)OC2=O
inactive: [1] 17.6% | [2] 11.9% | [3] 6.75% | [4] 7.95% | [5] 11.4% | [6] 20.4%

CCOC(=O)c1c(SC(=O)c2ccc(OC)cc2)n(-c2ccccc2)c(=S)n(-c2ccccc2)c1=O
inactive: [1] 16.2% | [2] 0.75% | [3] 3.75% | [4] 8.55% | [5] 16.8% | [6] 12.8%

CC1=CC(c2ccccc2)(c2ccccc2)c2ccccc21
inactive: [1] 0.1% | [2] 3% | [3] 5% | [4] -19.1% | [5] 1.7% | [6] -17.4%

COC(=O)C1CCC(=O)N1C(c1ccc(OC)cc1)c1ccc2c(c1)OCO2 (stereo unspecified)
inactive: [1] -0.1% | [2] 20.9% | [3] 11.1% | [4] 11.7% | [5] 31.5% | [6] 34%

CCOC(=O)C(=O)C(Cc1ccccc1)C(=O)OCC (stereo unspecified)
inactive: [1] 0.2% | [2] -3.95% | [3] 9.75% | [4] -46.5% | [5] 11.7% | [6] -7.2%

O=NNc1ccc(Sc2ccc(NN=O)nc2)cc1
inactive: [1] 4.65% | [2] -7.4% | [3] 8.45% | [4] 17% | [5] -3.15% | [6] 21.9%

CC1CC(C#N)=C2NCCCCN2C1=O (stereo unspecified)
inactive: [1] -21.6% | [2] -44.8% | [3] -2.25% | [4] 3.65% | [5] -7.9% | [6] -14.3%

CN(C)c1ccc(/C=C(\NC(=O)c2ccccc2)C(=O)Nc2ccccc2C(=O)NCc2ccccc2)cc1
inactive: [1] 9.95% | [2] 11.7% | [3] 14.8% | [4] 12.3% | [5] 5.95% | [6] 30.7%

CC(=O)c1c(C)c(Cl)c(C)c(Cl)c1O
inactive: [1] -14.6% | [2] 2.75% | [3] 17.6% | [4] 7.4% | [5] 26.4% | [6] 7%

CC(C)OC1CC1
inactive: [1] 4.65% | [2] -10.6% | [3] -10.5% | [4] 4.9% | [5] 11.7% | [6] -21%

[O-][N+](=Nc1ccc(Sc2ccccc2)cc1)c1ccc(Sc2ccccc2)cc1
inactive: [1] -4.65% | [2] 2.3% | [3] 19% | [4] -17% | [5] 21.9% | [6] 28.1%

CC1COB(c2ccccc2)OCC(C)N1CNC(=O)C1=C(O)C2(O)C(O)=C3C(=O)C4C(O)=CC=CC4C(C)(O)C3CC2C(N(C)C)C1=O (stereo unspecified)
inactive: [1] -8.75% | [2] 33.2% | [3] 34.6% | [4] -16.6% | [5] -6.85% | [6] 38.6%

CC(=O)/C=C\c1cc(C)ccc1O
inactive: [1] 27.3% | [2] 22.1% | [3] 9.3% | [4] -35.7% | [5] 8.25% | [6] 12.6%

Cc1cc(=O)[nH]c(=O)n1CCCN(C)CCCn1c(C)cc(=O)[nH]c1=O
inactive: [1] 2.2% | [2] -2.35% | [3] 8.85% | [4] -0.9% | [5] -28.6% | [6] -3.95%

O=c1c(Cl)c(-c2cccc3ccccc23)oc2ccccc12
inactive: [1] -14.3% | [2] 1.8% | [3] 4.2% | [4] -40.6% | [5] 9.2% | [6] -15.4%

CN1CCN(C(CO)Cc2ccccc2)CC1 (stereo unspecified)
inactive: [1] 3.85% | [2] -10.1% | [3] -9.5% | [4] -15.8% | [5] 8.8% | [6] -7.4%

NCCCCN(CCCN)Cc1ccccc1
inactive: [1] -4.8% | [2] -1.25% | [3] -17.1% | [4] 11.6% | [5] -4% | [6] -58.9%

COc1ccc(/C=C/C(=O)c2ccc(F)cc2)cc1
inactive: [1] 8.85% | [2] -16.4% | [3] -12.4% | [4] -35.4% | [5] -6.5% | [6] 10.2%

NC(=S)c1ccc[n+](Cc2c(Cl)cccc2Cl)c1
inactive: [1] 11.9% | [2] 3.6% | [3] -0.8% | [4] -13.3% | [5] -0.15% | [6] -4.4%

c1ccc(CCOC(c2ccccc2)(c2ccccc2)c2ccccc2)cc1
inactive: [1] -11.2% | [2] -9.25% | [3] 0.3% | [4] -61.6% | [5] -10.4% | [6] -26.2%

COC(=O)c1ccc([N+](=O)[O-])cc1C(=O)OC
inactive: [1] 4.85% | [2] -16.7% | [3] -42.1% | [4] -12.3% | [5] -52.8% | [6] -3.2%

O=C1CC(NC(=O)c2ccccc2)C(=O)O1 (stereo unspecified)
inactive: [1] -5.75% | [2] 3.4% | [3] 18.8% | [4] -31.1% | [5] 4.3% | [6] -21.4%

COc1ccc(Cl)cc1[N+](=O)[O-]
inactive: [1] 27.6% | [2] 3.15% | [3] -3.85% | [4] 9.5% | [5] 13.6% | [6] 18.2%

Cc1ccc(N=Nc2c(O)c3ccccc3[nH]c2=O)c(S(=O)(=O)N(C)C)c1
inactive: [1] 29.7% | [2] -24.2% | [3] -24.9% | [4] 29.6% | [5] -27.2% | [6] -17.5%

CN(CCO)c1nc(N)cc(=O)[nH]1
inactive: [1] -17.7% | [2] 12.5% | [3] -10.9% | [4] 4.5% | [5] -10.9% | [6] -8.45%

N#C/C(=C/c1cccc([N+](=O)[O-])c1)C(=O)O
inactive: [1] 38% | [2] 10.6% | [3] 22.6% | [4] 12.9% | [5] 15.8% | [6] 38%

Reference: PubChem BioAssay (NCI)
